Records with an inconclusive call do not appear. Calls of active or inactive are those of the source. How the source made its calls: active means hit-call score of the fitted dose curve at least 0.9, where 1 is the maximum; inconclusive means response in the unintended direction; inactive means score below 0.9.
What follows are molecules tested against Estrogen receptor (Homo sapiens) (UniProt P03372) (assay: ERF_US_NR_hESR1: Eurofins (ERF) Nuclear Receptor (NR) Cell Based Protein-Protein Interaction LeadHunter Assay for human Estrogen Receptor alpha (ERa) Agonism).
Description: ERF_US_NR_hESR1 is a cell-based, single-readout assay that uses extracted gene-proteins in a cell-line assay. Measurements were taken 5 hours after chemical dosing in a 384-well plate. See ERalpha Human Estrogen NHR Cell Based Agonist Protein-Protein Interaction Assay, DiscoverX.ERF_US_NR_hESR1 is an assay component calculated from the ERF_US_NR_hESR1 assay. It is designed to […].Data from the assay component ERF_US_NR_hESR1 was analyzed at the assay endpoint, ERF_US_NR_hESR1, in the positive analysis fitting direction relative to DMSO as the negative control and baseline of activity. Using a type of binding reporter, gain-of-signal activity can be used to understand changes in binding as they relate to gene ESR1. To generalize the intended target to other relatable targets, this assay endpoint is annotated to the nuclear receptor intended target family, where the subfamily is steroid.
Cells were seeded in a total volume of 20 uL into white walled, 384-well microplates and incubated at 37C overnight prior to testing. Briefly, intermediate dilution of sample stocks was performed to generate 5X sample in assay buffer. 5 uL of 5X sample was added to cells and incubated at37C for 300 minutes. Final assay vehicle concentration was 1%. The results are expressed as a percent efficacy of the control ligand.

Chain of Estrogen receptor (Homo sapiens) (P03372 whole entry, looked up): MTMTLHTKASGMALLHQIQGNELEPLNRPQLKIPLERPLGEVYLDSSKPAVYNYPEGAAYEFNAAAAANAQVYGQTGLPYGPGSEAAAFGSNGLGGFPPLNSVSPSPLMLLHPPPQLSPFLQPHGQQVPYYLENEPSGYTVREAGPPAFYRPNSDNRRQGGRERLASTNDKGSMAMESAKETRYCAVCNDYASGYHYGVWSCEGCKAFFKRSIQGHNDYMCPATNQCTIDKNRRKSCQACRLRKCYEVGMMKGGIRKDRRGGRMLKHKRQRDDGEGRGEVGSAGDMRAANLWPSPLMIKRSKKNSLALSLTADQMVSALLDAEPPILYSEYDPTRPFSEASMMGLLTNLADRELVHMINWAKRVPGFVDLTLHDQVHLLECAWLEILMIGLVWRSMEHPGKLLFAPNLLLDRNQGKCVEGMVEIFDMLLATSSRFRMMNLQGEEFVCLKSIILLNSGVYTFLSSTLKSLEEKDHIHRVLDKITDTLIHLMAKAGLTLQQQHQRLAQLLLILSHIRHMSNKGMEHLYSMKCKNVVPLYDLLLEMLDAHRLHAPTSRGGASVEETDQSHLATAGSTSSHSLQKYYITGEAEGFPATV

Row | SMILES | outcome | AC50
1 | FC(F)(I)C(F)(F)C(F)(F)C(F)(F)I | inactive | –
2 | OCCC(F)(F)C(F)(F)C(F)(F)C(F)(F)C(F)(F)C(F)(F)F | inactive | –
3 | OCC(F)(F)C(F)(F)C(F)(F)C(F)(F)C(F)(F)C(F)(F)CO | – | 25.3 µM (active)
4 | NC(=O)C(F)(F)C(F)(F)C(F)(F)C(F)(F)C(F)(F)C(F)(F)C(F)(F)F | inactive | –
5 | O=P(O)(O)OCCC(F)(F)C(F)(F)C(F)(F)C(F)(F)C(F)(F)C(F)(F)F | inactive | –
6 | O=C(O)C(F)(OC(F)(F)C(F)(OC(F)(F)C(F)(F)C(F)(F)F)C(F)(F)F)C(F)(F)F (stereo not drawn) | inactive | –
7 | OCCC(F)(F)C(F)(F)C(F)(F)C(F)(F)C(F)(F)C(F)(F)C(F)(F)C(F)(F)F | inactive | –
8 | FC(F)(F)C(F)(F)C(F)(F)C(F)(F)CCI | inactive | –
9 | OCC(F)(F)C(F)(F)C(F)(F)C(F)(F)C(F)(F)C(F)(F)C(F)(F)C(F)(F)CO | – | 17.1 µM (active)
10 | FC(F)(I)C(F)(F)C(F)(F)C(F)(F)C(F)(F)C(F)(F)I | – | 12.1 µM (active)
11 | C=CC(=O)OCC(F)(F)C(F)(F)C(F)(F)C(F)(F)C(F)(F)C(F)(F)C(F)(F)C(F)F | inactive | –
12 | FC(F)(F)C(F)(F)C(F)(F)C(F)(F)C(F)(F)C(F)(F)I | inactive | –
13 | N=C(N)C(F)(F)C(F)(F)C(F)(F)C(F)(F)C(F)(F)C(F)(F)C(F)(F)F | inactive | –
